# Results as given in PubChem BioAssay AID1159580 (chemical genetic matrix, 2015).
# Several values for one entry are separate records, joined by “and”; a condition that tells them apart may be missing. Equal entries are not always repeated. The whole screen tested about 5,500 compounds, of which about 2,000 (36%) were called active. Roughly 18% stayed inconclusive and do not appear here. Some of the results follow. Unmarked numbers belong to inactive results. No stated cut-off is given here; in the data, active means normalized growth mostly below about 0.91 (no sharp cut-off); inconclusive means no clear call, values can overlap the other calls; inactive means mostly above about 0.92.
# Test: chemical genetic growth profiling, strain panel (AID 1159580);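 further: tested at 20 µM; growth read once vehicle control cultures reached saturation at 30 °C; 1 = growth at the plate median or of vehicle wells; lower values mean less growth of the strain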
# Details: S. cerevisiae deletion strains, growth OD
structure (smiles),measurement,setting,value
CCOP(=S)(OCC)Oc1ccc2c(C)c(Cl)c(=O)oc2c1,normalized growth,"locus YAL013W, strain DEP1, active compounds read low",0.987
same,normalized growth,"locus YAL021C, strain ccr4, active compounds read low",0.997
same,normalized growth,"locus YAL026C, strain drs2, active compounds read low",0.96
same,normalized growth,"locus YAL030W, strain snc1, active compounds read low",0.976
same,normalized growth,"locus YBL061C, strain skt5, active compounds read low",0.96
same,normalized growth,"locus YBR009C, strain hhf1, active compounds read low",0.982
same,normalized growth,"locus YBR021W, strain FUR4, active compounds read low",0.97
same,normalized growth,"locus YBR023C, strain chs3, active compounds read low",0.944
same,normalized growth,"locus YBR171W, strain sec66, active compounds read low",0.939
same,normalized growth,"locus YBR229C, strain ROT2, active compounds read low",0.955
same,normalized growth,"locus YBR231C, strain swc5, active compounds read low",0.979
same,normalized growth,"locus YBR279W, strain paf1, active compounds read low",0.971
same,normalized growth,"locus YCL011C, strain gbp2, active compounds read low",0.906 (active)
same,normalized growth,"locus YCL016C, strain dcc1, active compounds read low",0.984
same,normalized growth,"locus YCL029C, strain bik1, active compounds read low",0.984
same,normalized growth,"locus YCL061C, strain MRC1, active compounds read low",0.96
same,normalized growth,"locus YCL069W, strain vba3, active compounds read low",0.957
same,normalized growth,"locus YCR088W, strain abp1, active compounds read low",0.964
same,normalized growth,"locus YDL005C, strain med2, active compounds read low",0.959
same,normalized growth,"locus YDL035C, strain GPR1, active compounds read low",0.978
same,normalized growth,"locus YDL040C, strain nat1, active compounds read low",0.964
same,normalized growth,"locus YDL074C, strain BRE1, active compounds read low",0.907
same,normalized growth,"locus YDL101C, strain DUN1, active compounds read low",0.975
same,normalized growth,"locus YDL134C, strain PPH21, active compounds read low",0.981
same,normalized growth,"locus YDL185W, strain tfp1, active compounds read low",0.957
same,normalized growth,"locus YDL192W, strain arf1, active compounds read low",0.975
same,normalized growth,"locus YDR001C, strain nth1, active compounds read low",0.977
same,normalized growth,"locus YDR069C, strain doa4, active compounds read low",0.938
same,normalized growth,"locus YDR101C, strain arx1, active compounds read low",0.983
same,normalized growth,"locus YDR137W, strain rgp1, active compounds read low",0.939
same,normalized growth,"locus YDR150W, strain NUM1, active compounds read low",0.982
same,normalized growth,"locus YDR159W, strain sac3, active compounds read low",0.901
same,normalized growth,"locus YDR162C, strain NBP2, active compounds read low",0.92
same,normalized growth,"locus YDR195W, strain ref2",1.03
same,normalized growth,"locus YDR297W, strain sur2, active compounds read low",0.988
same,normalized growth,"locus YDR318W, strain mcm21, active compounds read low",0.976
same,normalized growth,"locus YDR334W, strain swr1, active compounds read low",0.961
same,normalized growth,"locus YDR335W, strain msn5, active compounds read low",0.975
same,normalized growth,"locus YDR388W, active compounds read low",0.98
same,normalized growth,"locus YDR392W, strain spt3, active compounds read low",0.836
same,normalized growth,"locus YDR502C, strain sam2, active compounds read low",0.984
same,normalized growth,"locus YEL003W, strain gim4, active compounds read low",0.953
same,normalized growth,"locus YEL037C, strain rad23, active compounds read low",0.962
same,normalized growth,"locus YEL061C, strain CIN8 (second series), active compounds read low",0.962
same,normalized growth,"locus YEL061C, strain CIN8, active compounds read low",0.979
same,normalized growth,"locus YER015W, strain faa2, active compounds read low",0.966
same,normalized growth,"locus YER016W, strain bim1, active compounds read low",0.97
same,normalized growth,"locus YER110C, active compounds read low",0.977
same,normalized growth,"locus YER111C, strain swi4, active compounds read low",0.975
same,normalized growth,"locus YER155C, strain BEM2 (second series), active compounds read low",0.959
same,normalized growth,"locus YER155C, strain BEM2, active compounds read low",0.998
same,normalized growth,"locus YER167W, strain BCK2, active compounds read low",0.99
same,normalized growth,"locus YFR010W, strain ubp6, active compounds read low",0.942
same,normalized growth,"locus YGL078C, strain dbp3, active compounds read low",0.984
same,normalized growth,"locus YGL086W, strain mad1, active compounds read low",0.989
same,normalized growth,"locus YGL167C, strain pmr1, active compounds read low",0.956
same,normalized growth,"locus YGL173C, strain kem1, active compounds read low",0.956
same,normalized growth,"locus YGL227W, strain vid30, active compounds read low",0.961
same,normalized growth,"locus YGL240W, strain doc1, active compounds read low",0.933
same,normalized growth,"locus YGL248W, strain PDE1, active compounds read low",0.957
same,normalized growth,"locus YGL253W, strain hxk2, active compounds read low",0.903 (active)
same,normalized growth,"locus YGR078C, strain PAC10, active compounds read low",0.973
same,normalized growth,"locus YGR135W, strain pre9, active compounds read low",0.97
same,normalized growth,"locus YGR229C, strain SMI1, active compounds read low",0.947
same,normalized growth,"locus YGR252W, strain gcn5, active compounds read low",0.937
same,normalized growth,"locus YHR013C, strain ard1, active compounds read low",0.968
same,normalized growth,"locus YHR027C, strain rpn1, active compounds read low",1
same,normalized growth,"locus YHR030C, strain SLT2, active compounds read low",0.986 and 1.02
same,normalized growth,"locus YHR079C, strain IRE1 (second series), active compounds read low",0.988
same,normalized growth,"locus YHR079C, strain IRE1, active compounds read low",1
same,normalized growth,"locus YHR094C, strain hxt1, active compounds read low",0.985
same,normalized growth,"locus YHR129C, strain ARP1, active compounds read low",0.983
same,normalized growth,"locus YHR142W, strain chs7, active compounds read low",0.912
same,normalized growth,"locus YHR200W, strain rpn10, active compounds read low",0.984
same,normalized growth,"locus YIL066C, strain RNR3, active compounds read low",0.961
same,normalized growth,"locus YIL073C, strain SPO22, active compounds read low",0.988
same,normalized growth,"locus YIL125W, strain kgd1, active compounds read low",0.981
same,normalized growth,"locus YIR030C, strain dcg1, active compounds read low",0.989
same,normalized growth,"locus YJL092W, strain hpr5, active compounds read low",0.944
same,normalized growth,"locus YJL095W, strain BCK1 (second series), active compounds read low",0.96
same,normalized growth,"locus YJL095W, strain BCK1, active compounds read low",0.958 and 1.02
same,normalized growth,"locus YJL115W, strain asf1, active compounds read low",0.962
same,normalized growth,"locus YJL129C, strain trk1, active compounds read low",0.942
same,normalized growth,"locus YJL134W, strain LCB3, active compounds read low",0.971
same,normalized growth,"locus YJL154C, strain vps35, active compounds read low",0.985
same,normalized growth,"locus YJL164C, strain tpk1, active compounds read low",0.974
same,normalized growth,"locus YJL166W, strain qcr8, active compounds read low",0.935
same,normalized growth,"locus YJL168C, strain set2, active compounds read low",0.986
same,normalized growth,"locus YJL187C, strain SWE1 (second series), active compounds read low",0.981
same,normalized growth,"locus YJL187C, strain SWE1, active compounds read low",0.964
same,normalized growth,"locus YJR043C, strain POL32, active compounds read low",0.996
same,normalized growth,"locus YJR066W, strain TOR1, active compounds read low",0.967
